# In PubChem BioAssay AID651908 (Vanderbilt Specialized Chemistry Center, 2012):
# Active and inactive are the calls of the source. The rule behind the calls is not given here.
# Target: Histone deacetylase 8 (Homo sapiens) (UniProt Q9BY41)
# Assay: HDAC8 deacetylase inhibition, profiling panel, selectivity assay for E-cadherin restoration project, biochemical, human (AID 651908)
# Details: recombinant HDAC8, fluorogenic peptide substrate, deacetylation; series mostly up to 10 µM
# Chain of Histone deacetylase 8 (Homo sapiens) (Q9BY41 whole entry, looked up): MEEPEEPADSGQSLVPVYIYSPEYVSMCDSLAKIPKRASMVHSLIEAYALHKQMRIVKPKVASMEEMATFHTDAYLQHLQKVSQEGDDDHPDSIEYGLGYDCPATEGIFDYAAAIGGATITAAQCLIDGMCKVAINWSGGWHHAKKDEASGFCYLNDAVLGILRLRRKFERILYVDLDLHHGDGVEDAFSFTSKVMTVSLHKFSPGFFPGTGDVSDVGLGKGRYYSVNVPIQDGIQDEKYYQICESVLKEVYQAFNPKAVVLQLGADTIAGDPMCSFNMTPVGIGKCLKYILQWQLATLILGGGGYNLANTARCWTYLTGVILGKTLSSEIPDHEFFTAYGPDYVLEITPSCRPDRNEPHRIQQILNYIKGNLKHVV
structure (smiles),measurement,value
O=C(NCCCNC(=O)c1ccc[nH]c1=O)c1cc(-c2ccccc2)on1,outcome,inactive
